Results on 40 compounds are retold here after PubChem BioAssay AID488913 (National Center for Advancing Translational Sciences (NCATS), 2010).

Several values for one entry are separate records, joined by “and”; a condition that tells them apart may be missing. Identical values can stand only once. Records with an inconclusive call do not appear. Activity calls are given as the source filed them. The call rests on the fitted dose curve; in most records, active means well fitted inhibition curve with a large enough effect; inconclusive means small, poorly fitted or top-dose-only effect, or effect the other way; inactive means no such curve, though single readings can be large or run the other way.

The experiment is described as follows: Confirmation Concentration-Response Assay for lipid storage modulators: for probe SAR. The conditions noted are these: Drosophila S3 cells, BODIPY lipid droplet fluorescence, 18-24 h; series mostly up to 46.1 µM; activity change, negative = lipid storage inhibition: at the top concentration. An excerpt: NIH Molecular Libraries Probe Production Centers Network [MLPCN] NIH Chemical Genomics Center [NCGC] MLPCN Grant: 1 R03 MH085686-01 Assay Submitter (PI): Beller, Mathias; Max-Planck-Institut fur Biophysikalische Chemie NCGC Assay Overview: Storing lipids as a reservoir for energy or the anabolism of elementary metabolites is a common feature of probably all cells and is conserved from bacteria to humans. The universal cellular lipid storage organelle is the so-called lipid storage droplet (LD). Although ubiquitous, LDs share a simple structure composed of a hydrophobic core that harbors the storage lipids, which is shielded by a droplet-specific phospholipid monolayer to which proteins are attached. The current model of LD biogenesis involves an incorporation of the lipid core into the membrane leaflets of the endoplasmic reticulum (ER) followed by a subsequent budding-like maturation of a LD, which ultimately pinches off. Once released, LD volume can increase by localized lipogenesis or fusion of existing droplets. Storage lipids are re-mobilized enzymatically by lipase activity. Lipase regulation in the adipocyte is heavily studied and involves multiple components including catecholamine signaling, the LD-associated proteins Perilipin and comparative gene identification-58 (CGI-58) and at least two lipases named hormone sensitive lipase (HSL) and adipocyte triglyceride lipase (ATGL). LD regulation outside of the adipocyte is poorly understood and only few components are known. However, there is an urgent need to learn more about ectopic fat depots as mislocalized storage of lipids, for example in the liver or muscle, is an eminent health problem associated with insulin resistance or the metabolic syndrome. We developed a laser-scanning cytometer assay to enable 1,536-well screening and combined the results of the small molecules screen with an RNAi database based on lipid storage.
We dispensed 4 uL of cells at 1.25 x 10^6 cells/mL into LoBase Aurora COC 1,536-well plates (black walled, clear bottom) with a bottle-valve solenoid-based dispenser (Aurora) to obtain 5,000 cells/well. Triacsin C (Sigma-Aldrich T-4540), an inhibitor of long-chain fatty acyl CoA synthetase that blocks synthesis of triglycerides, was used as a positive control for lipid under-storage. A total of 23 nL of compound solution of different concentrations were transferred to the assay plates using a Kalypsys pin tool equipped with a 1,536-pin array containing 10-nL slotted pins (FP1S10, 0.457-mm diameter, 50.8 mm long; V&P Scientific). One microliter of oleic acid (400 uM) was added, and the plate was lidded with stainless steel rubber gasket lined lids containing pinholes. After 18-24 h incubation at 24 degree Celsius and 95% humidity, 4 uL of the dyes BODIPY 493/503 (Molecular Probes) and the Cell Tracker Red CMTPX dye (Molecular Probes) were added to the wells to stain lipid droplets and enumerate cell number, respectively. Fluorescence was detected by excitation of the fluorophores with a 488-nm laser on an Acumen Explorer (TTP Lab Tech). The total intensity in channel 1 (500-530 nm) reflected lipid droplet accumulation. Cells were detected using channel 3 (575- 640 nm) with 5-um width and 100-um depth filters. The ratio of the total intensity in PMT channel 1 over total intensity of channel 3 was also calculated. Percent activity was computed relative to an internal control (100% inhibited lipid droplet deposition due to the presence of 20 uM Triacsin C), which was added to 32 wells/plate.
With `CCOC(=O)C1CCN(C(=O)C2(NC(=O)Nc3ccccc3Cl)CCCCC2)CC1`, the Potency is 1440 nM (active). Consider `CC(C)(C)OC(=O)N1CCCCC1C(=O)NC1CCCc2c1cnn2-c1ccc(F)cc1F` (stereo not given), for which the “activity change, negative = lipid storage inhibition” value was -14.1% (inactive).

Regarding `O=C(NC1CCCc2c1cnn2-c1ccc(F)cc1F)C1CC1` (stereo not given), the Potency is 1580 nM (active). `Cc1ccc(-c2cnc(SCC(=O)Nc3nccs3)n2Cc2ccco2)cc1`: the “activity change, negative = lipid storage inhibition” value is 13.8% (inactive). As to `CC(=O)NCc1ccc(-c2csc(NC(=O)Cc3cccs3)n2)cc1`, the “activity change, negative = lipid storage inhibition” value was 15% (inactive). Consider `CC(C)(C)OC(=O)NC1CCCc2c1cnn2-c1ccc(F)cc1F` (stereo not given), for which the Potency is 888 nM (active).

Turning to `O=C(CSc1nnc(NCc2ccccc2)s1)Nc1nc(-c2ccc(F)c(F)c2)cs1`, the Potency is 1250 nM (active). Regarding `CN(C)CC(=O)NC1CCCc2c1cnn2-c1ccc(F)cc1F` (stereo not given), the “activity change, negative = lipid storage inhibition” value was -14.5% (inactive).

As to `O=C(NC1CCCCC1)NC1(C(=O)N2CCCC2)CCCCC1`, the “activity change, negative = lipid storage inhibition” value was 21% (inactive). Take `O=C(NC1CCCc2c1cnn2-c1ccc(F)cc1F)c1cccc(F)c1F` (stereo not given): the Potency was 315 nM (active).

As to `CCOc1ccc(CCNC(=O)c2cc3sc(CC)cc3n2C)cc1OCC`, the Potency is 1220 nM (active).

For the compound `CCOc1ccc(CCNC(=O)c2cc3sccc3n2CC)cc1OCC`, the Potency was 158 nM (active). The same measure, in the same setting: the figure for `CC1=C(C(=O)NC2CCCc3c2cnn3-c2ccc(F)cc2F)OCCO1` (stereo not given) is 15.8 nM (active). `CCOc1ccc(CCNC(=O)c2cc3c(s2)CCC3)cc1OCC`: the Potency was 560 nM (active). Consider `CCOc1ccc(CCNC(=O)c2cc3sccc3n2Cc2ccc(OC(F)F)cc2)cc1OCC`, for which the Potency is 6.3 nM (active). The same measure, in the same setting: the result for `CCn1c(C(=O)NCCc2ccc(OC)c(OC)c2)cc2sc(Cl)cc21` reads 9710 nM (active); that for `CCOc1ccc(CCNC(=O)c2cc3sccc3n2Cc2cccnc2)cc1OCC`, 353 nM (active); that for `CCOc1ccc(CCNC(=O)c2cccc(C(=O)c3ccccc3)c2)cc1OCC`, 15800 nM (active). Still for that read-out and setting: the result for `S=C(Nc1cc(Cl)ccc1Oc1ccccc1)N1CCN(c2ncccn2)CC1` reads 12500 nM (active).

Consider `COc1ccc(NC(=S)N2CCN(c3cccc(Cl)c3)CC2)c(OC)c1`, for which the “activity change, negative = lipid storage inhibition” value was 9.66% (inactive).

Regarding `O=C(NCCc1ccc(O)c(O)c1)c1cc2sccc2n1Cc1ccccc1`, the “activity change, negative = lipid storage inhibition” value was -18.1% (inactive).

In the case of `CCOc1ccc(CCNC(=O)c2cc3sccc3n2Cc2ccc(Cl)c(F)c2)cc1OCC`, the Potency was 6.3 nM (active).

Turning to `O=C(NC1CCCc2c1cnn2-c1ccc(F)cc1F)c1ccccn1` (stereo not given), the Potency was 8.7 nM (active) and 7.9 nM (active). On the same count and under the same terms, the figure for `O=C(NC1CCCc2c1cnn2-c1ccc(F)cc1F)c1ccc(F)cc1` (stereo not given) is 445 nM (active); for `CCOc1ccc(CCNC(=O)c2cc3sccc3n2Cc2ccc(-n3cncn3)cc2)cc1OCC` it is 177 nM (active); for `COc1ccc(-n2ncc3c2CCCC3NC(=O)c2cnc(C)cn2)cc1` (stereo not given) it is 1580 nM (active). For the compound `CCOC(=O)C1CCCN(C(=O)C2(NC(=O)Nc3ccc(F)cc3F)CCCCC2)C1` (stereo not given), the “activity change, negative = lipid storage inhibition” value is -2.41% (inactive). Regarding `O=C(NC1CCCc2c1cnn2-c1cc(F)cc(F)c1)c1ccc(F)cc1Cl` (stereo not given), the Potency was 2230 nM (active). The same measure, in the same setting: the result for `CCn1c(C(=O)NCCc2ccc(OC)c(OC)c2)cc2sccc21` reads 3970 nM (active). For the compound `CCOc1ccc(CCNC(C)=O)cc1OCC`, the “activity change, negative = lipid storage inhibition” value is 41.6% (inactive). With `Cc1cccc(Nc2nnc(SCC(=O)Nc3nc(-c4ccc(F)cc4)cs3)s2)c1`, the Potency was 628 nM (active). Turning to `Cc1cc(SCc2sc(-c3ccc(C(F)(F)F)cc3)nc2C)ccc1OCC(=O)O`, the “activity change, negative = lipid storage inhibition” value is 44.3% (inactive).

Turning to `O=C(Cc1ccccc1)NC1CCCc2c1cnn2-c1ccc(F)cc1F` (stereo not given), the “activity change, negative = lipid storage inhibition” value was -6.41% (inactive).

Turning to `COc1ccc(CCNC(=O)c2cc3sccc3n2Cc2ccc(Cl)cc2)cc1OC`, the Potency was 194 nM (active). Take `COc1ccc(-c2csc(NC(=O)CSc3nnc(Nc4ccccc4)s3)n2)cc1`: the Potency was 628 nM (active).

In the case of `CCOC(=O)C1CCN(C(C)C(=O)NC(=O)NC2CCCCC2)CC1` (stereo not given), the “activity change, negative = lipid storage inhibition” value is 25.6% (inactive). Turning to `COc1ccc(CCNC(=O)c2cc3sccc3n2Cc2ccccc2)cc1OC`, the Potency is 315 nM (active). With `O=C(NC1CCCc2c1cnn2-c1ccc(F)cc1F)C1CCCCN1` (stereo not given), the “activity change, negative = lipid storage inhibition” value was -5.13% (inactive). Take `O=C(NC1CCCc2c1cnn2-c1ccc(F)cc1F)c1ccn[nH]1` (stereo not given): the Potency was 2810 nM (active). Still for that read-out and setting: the result for `CCOc1ccc(CCNC(=O)c2cc3sccc3n2Cc2cccc(C)c2)cc1OCC` reads 4 nM (active).
